Assay outcomes as filed in PubChem BioAssay.
G9a inh – inhibitors of human histone lysine methyltransferase G9a; Q96KQ7; G9a H3K9 monomethylation, AlphaScreen, 2 h; Potency, µM (doses to about 102 µM), inactives show at the highest dose activity, negative = inhibition, usual class: inhibitors; hit rate 8.8% among 350,000; note: % is set by controls: 0 for no effect and ±100 for the full control effect; nearly all actives have a fitted effect of over 75% in size
Target sequence (Q96KQ7 913-1193 limits assumed): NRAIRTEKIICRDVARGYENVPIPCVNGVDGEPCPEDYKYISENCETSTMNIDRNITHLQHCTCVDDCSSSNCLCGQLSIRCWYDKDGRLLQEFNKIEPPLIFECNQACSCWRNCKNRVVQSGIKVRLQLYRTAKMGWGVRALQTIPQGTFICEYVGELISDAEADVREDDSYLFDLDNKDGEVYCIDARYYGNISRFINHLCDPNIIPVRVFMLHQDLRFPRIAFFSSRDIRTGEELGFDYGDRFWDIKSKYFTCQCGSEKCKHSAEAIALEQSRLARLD
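Step 1: enzyme (final 20 nM) with compound, 15 min RT. Step 2: substrate peptide 500 nM and SAM 20 uM, 2 h RT. Step 3: anti-H3K9me1 antibody and AlphaScreen beads, 10 min, then plate read.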
BAZ2B inh – BAZ2B (human) inhibition; Q9UIF8; AlphaScreen BAZ2B-H3K14Ac peptide displacement; Potency, µM (highest dose often 114 µM), for the others: top-dose activity change, negative = inhibition, most hits filed as inhibitors; hit rate 4.4% among 360,000; AID 504333; note: % is set by controls: 0 for no effect and ±100 for the full control effect; nearly all actives have a fitted effect of over 60% in size
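AlphaScreen displacement of biotin-H3(5-23)K14Ac peptide (50 nM final) from BAZ2B (50 nM final) in PBS pH 7.4, 0.01% Tween-20; complex preformed 30 min RT, then compounds (top 110 uM) 30 min RT, beads 20 min dark.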
L3MBTL1 block – L3MBTL1 (human) inhibition; AlphaScreen L3MBTL1–H3K9me1 peptide binding; Potency, µM (doses to about 57.1 µM), inactives show at the highest dose activity, negative = inhibition, hits mostly inhibitors; hit rate 0.66% among 230,000; note: % is set by controls: 0 for no effect and ±100 for the full control effect; nearly all actives have a fitted effect of over 60% in size
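Read-out is AlphaScreen signal from streptavidin donor and nickel chelate acceptor beads (10 ug/mL final each) bridging L3MBTL1 (50 nM) and biotinylated K9-monomethylated H3(1-15) peptide (75 nM), after 30 min compound exposure at room temperature.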
JMJD2A Tudor inh – inhibitors of human JMJD2A Tudor domain; O75164; AID 504339; AlphaScreen JMJD2A-Tudor / H3K4me3 peptide binding; Potency, µM (titrated, usually from 114 µM), for the others: at the highest dose activity change, negative = inhibition, actives largely listed as inhibitors; hit rate 4.4% among 390,000; note: % is set by controls: 0 for no effect and ±100 for the full control effect; nearly all actives have a fitted effect of over 50% in size
HP1b binding inh – inhibitors of HP1-beta chromodomain binding to methylated histone tails; P83916; AlphaScreen HP1-beta / biotin-H3K9me3 peptide binding; Potency, µM (highest dose often 114 µM), for inactives: top-dose activity change, negative = inhibition, usual class: inhibitors; hit rate 0.56% among 390,000; note: nearly all actives have a fitted effect of over 70% in size
Target sequence (P83916 whole entry, looked up): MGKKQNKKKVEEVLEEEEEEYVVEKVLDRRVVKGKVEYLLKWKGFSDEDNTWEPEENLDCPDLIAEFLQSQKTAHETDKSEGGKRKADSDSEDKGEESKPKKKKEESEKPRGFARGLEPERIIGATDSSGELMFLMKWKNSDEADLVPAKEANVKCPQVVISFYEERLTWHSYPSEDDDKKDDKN
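HP1-beta protein (50 nM final) preincubated 30 min at room temperature with biotinylated H3(1-18)K9me3 peptide (50 nM) in PBS pH 7.4, 0.01% Tween-20, then compound added for 30 min. AlphaScreen streptavidin donor/nickel chelate acceptor beads (10 ug/mL final), 30 min dark, luminescence read.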
Active calls of the source: *; [ ] = another dose, or the depositor's remark. Rows were chosen to be rich in hits. Some 11% of all compounds tested hit in one or more screens of this group. Calls come from the whole dose curve; as a rule, active = well fitted inhibition curve with a large enough effect; inconclusive = small, poorly fitted or top-dose-only effect; inactive = no such curve, though single readings can be large or run the other way. Potency is the fitted concentration of half-maximal effect.

Results for O=c1c(CCc2ccccc2)nc2cnc(N3CCOCC3)nc2n1C1CC1 ?
G9a inh: 7%[0.501 µM]

How did CCN(Cc1ccncc1)C(=O)CCc1nnc(CCc2ccc(OC)cc2)o1 do in these assays?
BAZ2B inh: 6%; L3MBTL1 block: 12%; JMJD2A Tudor inh: 1%; HP1b binding inh: 31%

Results for COC(=O)c1ccc(C2/C(=C(/O)c3ccc(OC)cc3)C(=O)C(=O)N2Cc2ccco2)cc1 (stereo unspecified) ?
G9a inh: 45µM*; BAZ2B inh: inconclusive; L3MBTL1 block: -2%; JMJD2A Tudor inh: inconclusive; HP1b binding inh: 22%

What do the screens show for `CCOc1ccc(Nc2oc(-c3ccc(COc4ccc(OC)cc4)o3)nc2C#N)cc1`?
G9a inh: -25%[59 µM]; BAZ2B inh: inconclusive; JMJD2A Tudor inh: -33%; HP1b binding inh: 4%

What do the screens show for `O=C(O)C(Cc1cn[nH]n1)=NO`?
G9a inh: 6.3µM*; BAZ2B inh: 25µM*; L3MBTL1 block: 8%; JMJD2A Tudor inh: 7.9µM*; HP1b binding inh: inconclusive

How did Cn1cnc([N+](=O)[O-])c1SCC(O)CCl (stereo unspecified) do in these assays?
G9a inh: -5%; BAZ2B inh: -23%; L3MBTL1 block: 5%; JMJD2A Tudor inh: -16%; HP1b binding inh: 32%

How did Cc1cccc(NS(=O)(=O)c2ccc3[nH]c4c(c3c2)CCCCCC4)c1 do in these assays?
G9a inh: 16µM*; BAZ2B inh: -29%; JMJD2A Tudor inh: inconclusive; HP1b binding inh: 8%[57 µM]

How did O=C1CC(Sc2nnnn2C2CCCCC2)C(=O)N1c1ccccc1 (stereo unspecified) do in these assays?
G9a inh: 10µM*; BAZ2B inh: -3%; L3MBTL1 block: inconclusive; JMJD2A Tudor inh: -17%; HP1b binding inh: 1%

Results for CC(=O)CC1OC(=O)C(Br)=C1NCc1ccccc1 (stereo unspecified) ?
G9a inh: 35µM*; BAZ2B inh: -2%; L3MBTL1 block: -7%; JMJD2A Tudor inh: -19%; HP1b binding inh: -22%

Results for CCn1ccc2cc(S(=O)(=O)N3CCC(C(=O)NCCc4ccccc4Cl)CC3)ccc21 ?
G9a inh: -3%[59 µM]; BAZ2B inh: -4%; JMJD2A Tudor inh: -17%; HP1b binding inh: 7%[57 µM]

How did Cn1cc(C2=C(c3cn(CCCSC(=N)N)c4ccccc34)C(=O)NC2=O)c2ccccc21 do in these assays?
G9a inh: 7.9µM*

How did CC(O)CSc1nc2c(c(=O)[nH]c(=O)n2C)n1Cc1ccccc1Cl (stereo unspecified) do in these assays?
G9a inh: 45µM*; BAZ2B inh: 2%; L3MBTL1 block: 5%; JMJD2A Tudor inh: -13%; HP1b binding inh: 2%

How did CC(C)NC1=C(Cl)C(=O)c2ccccc2C1=O do in these assays?
G9a inh: 20µM*; BAZ2B inh: 25µM*; JMJD2A Tudor inh: 40µM*; HP1b binding inh: 16µM*

Results for COc1ccc(N2CCN(CC(=O)Nc3ncc(C)s3)CC2)cc1 ?
G9a inh: 14%[2.33 µM]; BAZ2B inh: -12%; JMJD2A Tudor inh: -30%; HP1b binding inh: 0%

How did NC(=O)c1ccc(SCC(=O)OCC(=O)N2CCCCC2)c([N+](=O)[O-])c1 do in these assays?
G9a inh: 50µM*; BAZ2B inh: -28%; L3MBTL1 block: 2%; JMJD2A Tudor inh: 2%; HP1b binding inh: 30%

How did O=C(Nc1ccc([N+](=O)[O-])cc1)c1ccccc1F do in these assays?
G9a inh: -4%; BAZ2B inh: -28%; JMJD2A Tudor inh: 2%; HP1b binding inh: 51%

How did Cc1nn(-c2ccccc2)c(C)c1/C=N/n1c(-c2ccc(C(C)(C)C)cc2)n[nH]c1=S do in these assays?
G9a inh: 29%[0.501 µM]; BAZ2B inh: inconclusive; L3MBTL1 block: -16%; JMJD2A Tudor inh: inconclusive; HP1b binding inh: inconclusive

Results for CCOC(=O)c1cc(=O)n(-c2ccc(Cl)cc2C)[nH]1 ?
G9a inh: 13µM*; BAZ2B inh: -29%; L3MBTL1 block: 5%; JMJD2A Tudor inh: -16%; HP1b binding inh: 18%

What do the screens show for `CCN1CCN(C(=S)c2ccc(Cl)cc2)CC1`?
G9a inh: inconclusive; BAZ2B inh: -1%; JMJD2A Tudor inh: 79µM*; HP1b binding inh: inconclusive

How did CC1C/C(=N/Nc2ccc([N+](=O)[O-])cc2[N+](=O)[O-])CC(C)(C)C1 (stereo unspecified) do in these assays?
G9a inh: 10µM*; BAZ2B inh: 10µM*; L3MBTL1 block: inconclusive; JMJD2A Tudor inh: 5.6µM*; HP1b binding inh: 8.9µM*

What do the screens show for `CCOC(=O)COc1ccc2ccccc2c1/C=C/[N+](=O)[O-]`?
G9a inh: 18µM*; BAZ2B inh: -31%; L3MBTL1 block: 2%; JMJD2A Tudor inh: -14%; HP1b binding inh: 7%

How did CCc1ccccc1N1C(=O)N(Cc2ccccc2C)c2ccccc2S1(=O)=O do in these assays?
G9a inh: -5%[59 µM]; BAZ2B inh: 2%; JMJD2A Tudor inh: 5%; HP1b binding inh: 29%

How did CN1C(=O)/C(=C/c2ccccc2OCc2ccc(C(=O)O)cc2)NC1=S do in these assays?
G9a inh: inconclusive; BAZ2B inh: inconclusive; L3MBTL1 block: -7%; JMJD2A Tudor inh: inconclusive; HP1b binding inh: 22%

What do the screens show for `COc1ccc(NC(=O)c2c(C)oc3ccc(O)c(CN4CCN(Cc5ccccc5)CC4)c23)cc1Cl`?
G9a inh: inconclusive; BAZ2B inh: -36%; JMJD2A Tudor inh: inconclusive; HP1b binding inh: -9%

What do the screens show for `Cc1ccc(C)c(S(=O)(=O)N=Nc2c(O)[nH]c3ccccc23)c1`?
G9a inh: 8.9µM*; BAZ2B inh: -27%; L3MBTL1 block: -4%; JMJD2A Tudor inh: -15%; HP1b binding inh: 27%

Results for Cc1nc(-c2ccc(C)c(N3CCN(C(=O)Nc4cccc(Cl)c4C)CC3)c2)no1 ?
G9a inh: 15%[59 µM]; BAZ2B inh: 1%; JMJD2A Tudor inh: 4%; HP1b binding inh: 30%[57 µM]

Results for COc1ccc2[nH]c3c(c2c1)CCN1C(=O)C(CC(=O)NC/C=C(\C)CCC=C(C)C)C[C@H](C(=O)N(C(C)C)C(C)C)[C@@]31C (stereo partly specified) ?
L3MBTL1 block: -2%; JMJD2A Tudor inh: inconclusive; HP1b binding inh: 3%

How did NCc1cn(Cc2ccccc2)nc1-c1ccccc1 do in these assays?
JMJD2A Tudor inh: -16%; HP1b binding inh: 22%

How did O=S(=O)(c1ccccc1Br)N1CCN(c2nc(-c3ccccc3)nc3ccccc23)CC1 do in these assays?
JMJD2A Tudor inh: -13%; HP1b binding inh: 33%

Results for Cc1ccc(-n2c(C)cc(C(=O)OCC(=O)N(C)C3CCS(=O)(=O)C3)c2C)cc1 (stereo unspecified) ?
G9a inh: 50µM*; BAZ2B inh: inconclusive; L3MBTL1 block: -13%; JMJD2A Tudor inh: -23%; HP1b binding inh: -10%
